Screening data from PubChem BioAssay.
EBV gp42 inh – Epstein-Barr virus gp42 inhibitors, primary screen, biochemical, uHTS, fluorescence polarization; Fluorescence polarization binding assay, mP read-out; inhibition, % (tested at 21.74 µM); actives 0.42% (n = 220,000); AID 1085, 2008; in the data active means inhibition above about 50%
MCL1-BIM inh – inhibitors of MCL1 binding to BIM-BH3, primary screen, biochemical, fluorescence polarization. Induced myeloid leukemia cell differentiation protein Mcl-1 (Homo sapiens), Q07820. GST-MCL1 / FITC-Bim-BH3 fluorescence polarization. inhibition, % at 10.9 µM. actives 0.68% (n = 320,000);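 active means inhibition above the mean inhibition of all tested compounds plus 3 SD, set per campaign, cut at about 40% in these data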;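 further: 0% = DMSO wells and 100% = unlabeled Bim-BH3 peptide control; higher means more loss of mP so more displacement of Bim peptide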
GLD-1 TGE inh – GLD-1/TGE RNA complex disruptors, primary screen, biochemical, fluorescence polarization; actives 0.44% (n = 320,000); Female germline-specific tumor suppressor gld-1 (Caenorhabditis elegans), Q17339; AID 2280, 2010; inhibition, % at 5.96 µM; purified GLD-1 + fluorescein TGE RNA;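 active means percent inhibition above a per-plate cutoff, the plate mean of test compounds plus 3 SD, cut at about 30% in these data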;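 further: 0% = DMSO wells with GLD-1 and probe and 100% = wells lacking GLD-1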
MEX-5 binding – MEX-5 zinc finger RNA-binding disruptors – biochemical, C. elegans, fluorescence polarization, MLPCN library, primary screen; MEX-5/FITC-TCR2 RNA binding; stronger effect = lower value; activity score (negative = inhibition of binding), % at 10 µM; actives 0.38% (n = 300,000);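 active means inhibition past about -25% in most replicates, and total fluorescence under double the plate's negative control median, limit read from the data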;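 further: 0% = DMSO and -100% = 5 µM competing unlabeled TCR2 RNA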
Target sequence (Q9XUB2 whole entry, looked up): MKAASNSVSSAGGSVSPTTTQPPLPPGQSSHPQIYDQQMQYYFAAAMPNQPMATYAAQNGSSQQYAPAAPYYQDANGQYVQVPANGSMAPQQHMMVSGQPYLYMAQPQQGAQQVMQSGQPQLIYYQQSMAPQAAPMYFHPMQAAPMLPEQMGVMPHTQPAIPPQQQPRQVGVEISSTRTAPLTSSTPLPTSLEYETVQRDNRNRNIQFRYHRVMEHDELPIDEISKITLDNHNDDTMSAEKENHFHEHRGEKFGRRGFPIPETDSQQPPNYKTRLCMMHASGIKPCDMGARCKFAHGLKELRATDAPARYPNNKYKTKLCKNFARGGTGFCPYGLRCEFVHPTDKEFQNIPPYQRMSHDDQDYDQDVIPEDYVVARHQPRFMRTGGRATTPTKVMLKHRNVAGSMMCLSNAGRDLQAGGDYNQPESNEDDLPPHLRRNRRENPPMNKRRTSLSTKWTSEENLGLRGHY
BCLXL inh – inhibitors of human Bcl-xL, primary screen, biochemical, fluorescence polarization, HTS; inhibition, % at 10.9 µM; actives 0.7% (n = 320,000); Bcl-2-like protein 1 (Homo sapiens), Q07817; GST-Bcl-xL / FITC-Bim BH3 peptide fluorescence polarization; AID 2129, 2009;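 active means inhibition above the mean of all tested compounds plus 3 SD, cutoff set per campaign, cut at about 30% in these data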;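 further: 0% = DMSO wells and 100% = unlabeled Bim-BH3 peptide competitor; inhibitors lower millipolarization by displacing the labeled peptide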
Bcl-xL conf – Bcl-xL inhibitors blocking Bim BH3 binding, confirmation, counter-screen for MCL1 inhibitor project, biochemical, fluorescence polarization | inhibition, % at 10.9 µM | shares compounds with MCL1-BIM inh | actives 54% (n = 1,700) | GST-Bcl-xL / FITC-Bim BH3 peptide FP binding;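 active means inhibition above a cutoff equal to the mean inhibition of all tested compounds plus 3 SD, cut at about 30% in these data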;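 further: 0% = DMSO wells and 100% = unlabeled Bim BH3 control peptide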
MCL1 BIM confirm – inhibitors of MCL1 binding to BIM-BH3, confirmation, biochemical, fluorescence polarization, triplicate; shares compounds with MCL1-BIM inh; GST-MCL1 / FITC-Bim-BH3 fluorescence polarization; inhibition, % at 10.9 µM; actives 61% (n = 1,700);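 active means inhibition above the average of all tested compounds plus 3 SD, cut at about 40% in these data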;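 further: 0% = DMSO wells and 100% = unlabeled Bim-BH3 control peptide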
An asterisk follows results filed as active. Rows were chosen to be rich in hits. Some 1.3% of all compounds tested hit in one or more screens of this group.

COC(=O)C1=C(C)N(C2CCCCC2)C(=O)/C1=C\c1cccs1 was read as EBV gp42 inh 22, MCL1-BIM inh 3, GLD-1 TGE inh 3, MEX-5 binding 0 and BCLXL inh 28.
CC1CCN(C(=O)Cn2nnc(-c3ccccc3)n2)CC1 was read as MCL1-BIM inh 45*, GLD-1 TGE inh 7, MEX-5 binding 2, BCLXL inh 10, Bcl-xL conf -25 and MCL1 BIM confirm -51.
Screening CN(C)c1ccc(/C=C2\SC(=O)N(CC(O)Cn3c4ccccc4c4ccccc43)C2=O)cc1 (stereo unspecified) returned EBV gp42 inh 115*, MCL1-BIM inh 80*, GLD-1 TGE inh 133*, MEX-5 binding inconclusive, BCLXL inh 133*, Bcl-xL conf -5 and MCL1 BIM confirm -28.
Screening c1coc(-c2cc(C3CCNCC3)[nH]n2)c1 returned EBV gp42 inh -17, MCL1-BIM inh 6, GLD-1 TGE inh 9, MEX-5 binding 1 and BCLXL inh 2.
For COc1cccc(-c2cn3nc4c(nc3n2)CCCC4)c1 the results were EBV gp42 inh -37, MCL1-BIM inh -5, GLD-1 TGE inh -2, MEX-5 binding -9 and BCLXL inh 5.
Screening CC(C(=O)O)N1C(=O)/C(=C/C=C/c2ccco2)SC1=S (stereo unspecified) returned MCL1-BIM inh 83*, GLD-1 TGE inh -4, MEX-5 binding -87*, BCLXL inh 50*, Bcl-xL conf 58* and MCL1 BIM confirm 87*.
O=C(NCc1ccc2[nH]c3c(c2c1)CCCC3)N1CCOCC1 was read as EBV gp42 inh 31, MCL1-BIM inh 66*, GLD-1 TGE inh 40*, MEX-5 binding -14, BCLXL inh 64*, Bcl-xL conf 53* and MCL1 BIM confirm 72*.
Cc1ccc(C)c(SCC(=O)NC(=O)NC2CCCC2)c1 was read as MCL1-BIM inh -3, GLD-1 TGE inh 5 and BCLXL inh -2.
`Cc1ccc(CSc2ccc(C(=O)N3CCOCC3)cc2[N+](=O)[O-])cc1` gave EBV gp42 inh 2, MCL1-BIM inh 49*, GLD-1 TGE inh -7, MEX-5 binding 3, BCLXL inh 5, Bcl-xL conf 8 and MCL1 BIM confirm -1.
For NC1=CC(=O)c2cccc3cccc1c23 the results were MCL1-BIM inh active, GLD-1 TGE inh 118*, MEX-5 binding -28*, BCLXL inh 175*, Bcl-xL conf 156* and MCL1 BIM confirm 188*.
For O=C(CSc1nc(=O)n(CCCN2CCOCC2)c2c1CCCC2)Nc1ccc(Cl)cc1 the results were MCL1-BIM inh 1, GLD-1 TGE inh 6, MEX-5 binding 1 and BCLXL inh 6.
CN(C(=O)CSc1nnc(-c2c[nH]c3ccccc23)n1C1CC1)C1CCS(=O)(=O)C1 (stereo unspecified) was read as MCL1-BIM inh -2, GLD-1 TGE inh 2 and BCLXL inh -3.
`O=C(O)c1cc(O)c2c(c1)C(=O)c1cccc(O)c1C2=O` gave EBV gp42 inh 46, MCL1-BIM inh 147*, GLD-1 TGE inh 89*, MEX-5 binding -28*, BCLXL inh 114*, Bcl-xL conf 118* and MCL1 BIM confirm 144*.
Screening CC(C)(OC(=O)c1ccc(F)cc1)c1cc2ccccc2c(=O)o1 returned MCL1-BIM inh 0, GLD-1 TGE inh 7 and BCLXL inh -2.
